TNFa cytotox: HUVEC cytotoxicity counter-screen, TNF alpha stimulated | cell count reduction, % at 2 µM | actives 0.17% (n = 93,000) | HUVEC TNFalpha-stimulated, Hoechst cell count, imaging;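 active = cell count reduction exceeding the screen mean by over 5 SD, scaled to untreated wells per plate, cut at about 78% in these data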;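 note: cells counted after 24 h of TNF alpha exposure following the 1 h pretreatment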
cytoskel mod: alters cytoskeleton assembly in HUVEC cells; inhibition, % at 2 µM; HUVEC TNFa F-actin phalloidin imaging, high content; actives 0.18% (n = 91,000); AID 836;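 active = inhibition above the batch mean plus 3 SD and confirmed as a hit by visual image inspection, cut at about 30% in these data, passing the limit was not always enough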
VCAM1 TNFa inh: reduces TNF alpha induced VCAM1 expression in HUVEC; HUVEC TNFa-induced VCAM-1 immunofluorescence, high-content imaging; inhibition, % at 2 µM; actives 0.48% (n = 95,000); AID 802;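 active = inhibition above the batch mean plus 3 SD, with images confirmed as a hit by eye, cut at about 37% in these data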;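 note: 0% = TNF-stimulated DMSO wells and 100% = unstimulated control wells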
PLAP act: human PLAP activation. actives 1.2% (n = 96,000). activation fold at 20 µM. P05187. AID 696. purified PLAP enzyme, luminescent substrate read-out; stronger effect = higher value; in the data active = activation fold above about 2
Target sequence (P05187 whole entry, looked up): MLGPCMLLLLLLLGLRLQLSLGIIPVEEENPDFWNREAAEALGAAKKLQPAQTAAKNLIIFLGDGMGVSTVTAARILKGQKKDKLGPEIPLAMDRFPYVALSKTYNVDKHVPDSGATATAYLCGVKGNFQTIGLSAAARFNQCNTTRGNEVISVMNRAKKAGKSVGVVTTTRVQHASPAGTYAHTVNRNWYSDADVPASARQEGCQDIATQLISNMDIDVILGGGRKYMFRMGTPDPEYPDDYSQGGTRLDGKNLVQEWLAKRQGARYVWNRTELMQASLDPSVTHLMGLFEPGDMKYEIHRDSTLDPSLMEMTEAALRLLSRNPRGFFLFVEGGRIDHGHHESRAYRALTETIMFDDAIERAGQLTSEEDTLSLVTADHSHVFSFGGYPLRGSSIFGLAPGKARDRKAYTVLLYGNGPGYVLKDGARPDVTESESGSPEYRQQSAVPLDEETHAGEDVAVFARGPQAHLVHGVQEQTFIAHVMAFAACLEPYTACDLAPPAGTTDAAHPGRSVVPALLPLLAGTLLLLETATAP
E-sel TNF inh: blocks E-selectin expression induced by TNF alpha; HUVEC TNFa-induced E-selectin immunofluorescence, high content; inhibition, % at 2 µM; actives 0.71% (n = 120,000); AID 1246;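 active = inhibition above the batch mean plus 3 SD, and confirmed as a hit on visual image review, cut at about 43% in these data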;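 note: 0% = TNF-stimulated DMSO wells and 100% = unstimulated control wells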
Active calls of the source: *. This is a sample that favours compounds with a hit; in the whole collection about 2% have one here.

`CCN(CC)c1ccc(NC(=O)COC(=O)/C=C/c2nc3ccccc3s2)cc1` gave E-sel TNF inh 62*.
Screening COc1ccc(-n2c(COc3cccc(C)c3)nnc2SCC(=O)NCc2ccco2)cc1 returned PLAP act 1.1 and E-sel TNF inh -16.
CCN1N=C(c2ccccc2)Cn2c1nc1ccccc12 was read as TNFa cytotox -7, cytoskel mod -42, VCAM1 TNFa inh 6, PLAP act 1.7 and E-sel TNF inh 5.
`C=CCN1C(c2cccc(C(F)(F)F)c2)=CS/C1=C(/C#N)c1nnc(N2CCOCC2)n1-c1ccccc1` gave E-sel TNF inh 72*.
Screening O=C(COC(=O)CCc1ccc(S(=O)(=O)N2CCOCC2)cc1)NC1CCCC1 returned E-sel TNF inh 63*.
For CN1/C(=C/C(=O)c2nc(S(C)(=O)=O)ncc2Cl)C(C)(C)c2ccccc21 the results were TNFa cytotox 17, cytoskel mod 0, VCAM1 TNFa inh -9, PLAP act 1.1 and E-sel TNF inh 90*.
For O=C(Nc1nc2ccccc2n1CCN1CCCCC1)c1ccco1 the results were TNFa cytotox -4, cytoskel mod 3, VCAM1 TNFa inh -3, PLAP act 1.4 and E-sel TNF inh 0.
Screening CCN(CC)C(=O)CSc1nnc(COc2cccc(C)c2)n1C returned E-sel TNF inh -25.
For CCS(=O)(=O)Nc1ccc(-c2cc(-c3ccccc3)c3cc(C)ccc3n2)cc1 the results were E-sel TNF inh 79*.
`COc1ccc2nc(SCC(=O)Nc3cc(C)on3)[nH]c2c1` gave TNFa cytotox -21, cytoskel mod 4, VCAM1 TNFa inh 11, PLAP act 2.2* and E-sel TNF inh -14.
For CN(C)c1cccc(C(=O)Nc2ccc(N3CCOCC3)cc2)c1 the results were TNFa cytotox -46, cytoskel mod 32*, VCAM1 TNFa inh 1, PLAP act 1.3 and E-sel TNF inh 6.
`CCN(CC)S(=O)(=O)N1CCC(C(=O)NC2CCCC2)CC1` gave TNFa cytotox -16, cytoskel mod 2, VCAM1 TNFa inh 3, PLAP act 1.1 and E-sel TNF inh 0.
Screening COc1cccc(N=Nc2c(=O)[nH]n3c(=O)cc(C)[nH]c23)c1 returned TNFa cytotox -25, cytoskel mod -1, VCAM1 TNFa inh -48, PLAP act 2* and E-sel TNF inh -18.
Screening Cc1[nH]c(=O)[nH]c(=O)c1S(=O)(=O)N(CC(C)C)CC(C)C returned E-sel TNF inh -20.
Cc1ccc2cc(CCNC(=O)C(C)(C)C)c(=O)[nH]c2c1 was read as PLAP act 1.4 and E-sel TNF inh -1.
Screening O=C1CC(N2CCN(Cc3ccc4c(c3)OCO4)CC2)C(=O)N1Cc1ccc(N2CCCC2=O)cc1 (centres undefined) returned TNFa cytotox 92*, cytoskel mod 32, VCAM1 TNFa inh 80* and PLAP act 1.2.
`CCN1C/C(=C/c2ccc(OC)c(O)c2)C(=O)/C(=C/c2ccc(OC)c(O)c2)C1` gave E-sel TNF inh 60*.
COc1ccccc1-n1c(=O)[nH]c2c(C(N)=O)nc(C3CCCCC3)nc21 was read as TNFa cytotox -8, cytoskel mod 7, VCAM1 TNFa inh 1, PLAP act 1.9 and E-sel TNF inh 68*.
CC(=O)Nc1ccc(NC2(C)C(=O)c3ccccc3C2=O)cc1 was read as TNFa cytotox 88*, cytoskel mod -23, VCAM1 TNFa inh 93* and PLAP act 1.5.
Screening CC1(C)CCN(Cc2ccccc2)C1CC#N (centres undefined) returned TNFa cytotox 28, cytoskel mod -17, VCAM1 TNFa inh 12 and PLAP act 0.8.
C/C(=N\NC(=O)C1COc2ccccc2O1)c1ccc(C)o1 (centres undefined) was read as TNFa cytotox -11, cytoskel mod -1, VCAM1 TNFa inh 25, PLAP act 2* and E-sel TNF inh 3.
For CCn1nc([N+](=O)[O-])c2c(-c3nc4ccccc4o3)c(N)n(CCCOC)c2c1=O the results were E-sel TNF inh -6.
For CCOC(=O)c1[nH]cnc1C(=O)Nc1ccncc1 the results were TNFa cytotox 0, cytoskel mod -12, VCAM1 TNFa inh 8, PLAP act 2.5* and E-sel TNF inh -34.
For COc1ccc(-n2nc3c(c2NC(=O)c2ccc(Br)cc2)CS(=O)C3)cc1 (centres undefined) the results were TNFa cytotox 13, cytoskel mod -14, VCAM1 TNFa inh -3 and PLAP act 1.8.
O=C(Nc1cc(Oc2ccccc2)cc([N+](=O)[O-])c1)C12CC3CC(C1)CC(n1cnc(Cl)n1)(C3)C2 was read as TNFa cytotox 1, cytoskel mod -30, VCAM1 TNFa inh 14, PLAP act 1 and E-sel TNF inh 33.
O=C(O)c1cccc(S(=O)(=O)Nc2ccccc2Cl)c1 was read as TNFa cytotox -11, cytoskel mod 1, VCAM1 TNFa inh 95*, PLAP act 1 and E-sel TNF inh 29.
Cc1ccc(NC2=NC3(CCCCC3)N=C(N)N2)c(C)c1 was read as TNFa cytotox 2, cytoskel mod 4, VCAM1 TNFa inh 11, PLAP act 2.2* and E-sel TNF inh -20.
Screening CCCC(CCC)C(=O)NNc1cc(=O)c2c(=O)n(C)c(=O)n(C)c2[nH]1 returned TNFa cytotox 6, cytoskel mod -14, VCAM1 TNFa inh 11, PLAP act 0.8 and E-sel TNF inh 100*.
CCC(Sc1nc2n[nH]c(C)c2c(=N)n1-c1cccc(Cl)c1)C(=O)NCCOC (centres undefined) was read as TNFa cytotox -13, cytoskel mod 0, VCAM1 TNFa inh 6 and PLAP act 2.1*.
S=C(Nc1ccccc1Oc1ccccc1)Nc1cccc(Cl)c1Cl was read as E-sel TNF inh -17.
For Cc1nc(CCNS(=O)(=O)c2cccs2)cs1 the results were TNFa cytotox -12, cytoskel mod -17, VCAM1 TNFa inh -10, PLAP act 1 and E-sel TNF inh 4.
O=C(CC1SC(=NCCc2ccccc2)N(/N=C/c2cccs2)C1=O)Nc1ccc(Cl)cc1 (centres undefined) was read as E-sel TNF inh -6.
CCN1CCN(C(=O)CN(C)S(=O)(=O)c2ccc(OC)c(C)c2)CC1 was read as TNFa cytotox -17, VCAM1 TNFa inh 10, PLAP act 1.6 and E-sel TNF inh 9.
`c1ccc(-c2nnc(CSc3nc4ccccc4[nH]3)o2)cc1` gave TNFa cytotox 11, cytoskel mod 7, VCAM1 TNFa inh 4, PLAP act 2.2* and E-sel TNF inh 18.
For Cc1cc(NCCN2CCCCC2)n2c(nc3ccccc32)c1C#N the results were TNFa cytotox 40, cytoskel mod 31, VCAM1 TNFa inh 19, PLAP act 1.4 and E-sel TNF inh 100*.
Screening CCN(CC)c1ccc(C2C(C(=O)OCCOC(C)C)=C(C)NC3=C2C(=O)CCC3)cc1 (centres undefined) returned TNFa cytotox -20, VCAM1 TNFa inh 11 and PLAP act 1.8.
Screening Cc1nnc(SC(C)C(=O)Nc2ccc3c(c2)OCCO3)s1 (centres undefined) returned TNFa cytotox -24, cytoskel mod 0, VCAM1 TNFa inh 2, PLAP act 1.1 and E-sel TNF inh 10.
`Cc1c(Cl)c(C(=O)Nc2nc3ccccc3n2CCN2CCCCC2)nn1C` gave TNFa cytotox -44, cytoskel mod 18, VCAM1 TNFa inh 9, PLAP act 2.5* and E-sel TNF inh 10.
